Test results as given in the supplement of paper PMC6555819.

Key:
Assay in all cases: PBM binding z-score (relative to random genomic background probes); higher = stronger binding; sequences stand for … in GC…GCGATTGACAGCGTAGAATGAAGG
[1] = tested on: FXR:RXRa (NR concentration 270 nM, RXRa partner concentration 90 nM)
Summary of the method: (§1)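 Probes were double-stranded and carried 34-nt variable regions with direct-repeat seeds, single-nucleotide variants, half-site ablations and random human genomic background sequences, printed on custom Agilent 4×180K protein-binding microarrays. Arrays were incubated 1 h with ligand-free nuclear receptor dimers in PBS pH 7.4, 2% milk, 0.02% Triton X-100, 1 mM DTT, 0.2 mg/mL BSA and 0.4 mg/ml salmon testes DNA. Antibodies against each partner (one per run) detected binding, and scanned fluorescence was regression-normalized. Binding z-scores use the random background probes as reference.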

[2] = tested on: LXRa:RXRa (NR concentration 270 nM, RXRa partner concentration 90 nM)
Summary of the method: as §1

[3] = tested on: LXRa homodimer (NR concentration 270 nM)
Summary of the method: as §1

[4] = tested on: LXRb:RXRa (NR concentration 270 nM, RXRa partner concentration 90 nM)
Summary of the method: as §1

[5] = tested on: LXRb homodimer (NR concentration 270 nM)
Summary of the method: as §1

[6] = tested on: PPARa:RXRa (NR concentration 270 nM, RXRa partner concentration 90 nM)
Summary of the method: as §1

[7] = tested on: PPARg:RXRa (NR concentration 180 nM, RXRa partner concentration 90 nM)
Summary of the method: as §1

[8] = tested on: PPARg:RXRa 270nM:90nM, anti-RXR (NR concentration 270 nM, RXRa partner concentration 90 nM)
Summary of the method: as §1

[9] = tested on: PPARg:RXRa 30nM:10nM, anti-RXR (NR concentration 30 nM, RXRa partner concentration 10 nM)
Summary of the method: as §1

[10] = tested on: PPARg:RXRa 90nM:30nM, anti-RXR (NR concentration 90 nM, RXRa partner concentration 30 nM)
Summary of the method: as §1

[11] = tested on: PPARg:RXRa DBDmut IVT, anti-RXR (DBD mutation: RXRa K156A/R161A, NR concentration 270 nM, RXRa partner concentration 90 nM)
Summary of the method: as §1

[12] = tested on: PPARg:RXRa IVT, anti-PPARg (NR concentration 270 nM, RXRa partner concentration 90 nM)
Summary of the method: as §1

[13] = tested on: PPARg DBDmut:RXRa IVT, anti-PPARg (DBD mutation: PPARg1 K132A/R137A, NR concentration 270 nM, RXRa partner concentration 90 nM)
Summary of the method: as §1

[14] = tested on: PPARg DBDmut IVT, anti-PPARg (DBD mutation: PPARg1 K132A/R137A, NR concentration 270 nM)
Summary of the method: as §1

[15] = tested on: PPARg homodimer (NR concentration 180 nM)
Summary of the method: as §1

[16] = tested on: PXR:RXRa (NR concentration 270 nM, RXRa partner concentration 90 nM)
Summary of the method: as §1

[17] = tested on: PXR homodimer (NR concentration 270 nM)
Summary of the method: as §1

[18] = tested on: RARa:RXR (NR concentration 270 nM, RXRa partner concentration 90 nM)
Summary of the method: as §1

[19] = tested on: RARa homodimer (NR concentration 270 nM)
Summary of the method: as §1

[20] = tested on: RARb:RXRa (NR concentration 270 nM, RXRa partner concentration 90 nM)
Summary of the method: as §1

Sequence	PBM binding z-score [1]	PBM binding z-score [2]	PBM binding z-score [3]	PBM binding z-score [4]	PBM binding z-score [5]	PBM binding z-score [6]	PBM binding z-score [7]	PBM binding z-score [8]	PBM binding z-score [9]	PBM binding z-score [10]	PBM binding z-score [11]	PBM binding z-score [12]	PBM binding z-score [13]	PBM binding z-score [14]	PBM binding z-score [15]	PBM binding z-score [16]	PBM binding z-score [17]	PBM binding z-score [18]	PBM binding z-score [19]	PBM binding z-score [20]
GCTGCTAGGTCAGGTTGGACAGCTAACGGGTACG	1.1	0.591	-0.119	0.0809	-0.346	1.2	0.798	0.804	-0.236	-0.0943	2.44	2.18	-0.356	-0.812	0.345	0.082	-0.273	0.436	-0.846	3.39
CGTGCAAGGTCAATGCTAGGTCAGTGAAAGCATT	6.79	5.7	1.91	4.42	0.212	5.53	4.26	5.03	1.47	3.77	3.32	4.08	0.426	-0.53	3.59	4.91	0.967	6.46	0.996	5.34
TCATATAGGTAAAGAGGTGAAAGTCCGTAAGTTA	1.74	1.63	0.378	1.56	-0.0509	3.46	4.38	4.63	4.83	5	4.95	5.26	1.1	0.188	1.78	1.23	0.825	1.76	1	1.65
ATATGTAGGTGAGCTGGGGTCATTCAGACTAGGC	4.23	3.62	0.762	4.15	0.598	5.85	7.13	5.75	3.65	5.74	7.57	7.41	3.98	2.99	1.94	6.35	3.01	5.85	0.796	3.08
GCTTGTAGATCAAGCTTAAGAAAGACTAAGCTAA	-0.441	-0.75	-0.914	-0.777	-1.32	-0.455	-0.439	-0.251	-0.693	-0.381	0.937	0.0262	-0.496	-0.218	-0.356	-0.566	-0.868	-0.0967	-0.929	-1.78
GGAACGAGGGCAACTTGATAGCAGAGTTTGATGG	0.815	0.375	-0.472	0.468	-0.203	1.53	1.63	1.28	-0.0805	0.883	4.45	3.29	0.236	0.0207	0.796	0.872	0.418	0.629	0.251	2.72
CAAACTAGGTCACCGGAAGGTCAGAGTCCGCATG	5.32	4.74	2.63	4.09	0.598	5.96	9.65	7.46	5.57	7.33	8.5	8.94	4.78	2.92	4.96	4.71	0.703	6.14	2.03	5.31
TATCCTAGGTCATGGGCCAGTATACCACGCGAAC	5	5.58	3.83	3.5	1.69	4.57	5.5	5.51	3.05	4.89	4.23	5.29	1.4	1.68	1.22	2.25	0.762	2.93	1.01	4.06
ATACCAAGGTGATCGTGAGGTTGTTGATACTAAC	0.619	0.547	0.106	0.338	-0.241	0.626	0.435	0.149	0.0438	0.112	0.768	0.997	0.831	0.892	0.541	0.741	0.299	0.978	0.0495	0.63
GCTATTAGTTGAAAGCGCAACCGAATGATTCTCG	-0.0843	-0.353	0.0981	-0.318	-0.315	-0.41	0.157	-0.0229	0.0302	-0.22	0.316	-0.176	-0.265	-0.6	0.252	-0.405	-0.357	-0.564	-0.0512	-0.343
GCATATAGGTAATACAAGGTGAAAGTACGATTGT	0.899	2.24	0.263	0.874	-0.16	1.82	1.98	1.86	0.776	1.17	3.58	3.44	1.47	0.563	0.701	0.648	0.0601	1.84	0.78	0.387
CCTAGAAGGCCAATCTGGGTCACTCAAGGCTTGA	1.99	3.1	-0.29	2.04	-0.793	3.72	2.93	2.57	0.176	1.97	3.74	4.78	-0.238	-1.07	1.21	1.86	-0.344	2.12	0.185	2.4
ATCTCCAGGTAAAGATAGTTCAGTGAATGCAAAT	0.234	4.39	0.615	0.852	0.602	0.316	0.194	0.28	0.232	-0.042	0.28	0.419	1.11	1.09	0.798	1.1	1.1	0.0525	1.34	0.907
